Experimental data taken from PubChem BioAssay AID504652 (National Center for Advancing Translational Sciences (NCATS), 2011).
Among all 360,000 compounds or so, about 11,000 (3.1%) were called active. What follows is part of a selection rich in actives, with near analogues and random picks from the rest. A number with no mark means an inactive call. No stated cut-off is given here; in the data, active means activity change below about -30%; inactive means the rest.

target: D(1A) dopamine receptor (Homo sapiens) (UniProt P21728); experiment: Antagonist of Human D 1 Dopamine Receptor: qHTS; conditions: HEK293 TREx D1 cells, calcium flux, dopamine EC80; at 10 µM; active compounds read low
Description: Dopamine receptors (DARs) are involved in the etiology and/or therapy of a number of neuropsychiatric and endocrine disorders. For instance, all receptor-based antiparkinsonian drugs work via stimulating the […] DAR subtype whereas all FDA-approved antipsychotic agents are antagonists of this receptor. […] There are three different types of allosteric modulators that we are seeking, two of which will stimulate or augment receptor signaling, allosteric agonists and potentiators, while the third, allosteric antagonists, will attenuate receptor signaling. The present primary screening assay measures compound antagonism after an EC80 addition of dopamine by tracking calcium flux in a […], inducible Hek293 Trex D1 cell line. NIH Chemical Genomics Center [NCGC] NIH Molecular Libraries Probe Centers Network [MLPCN] MLPCN Grant: NS064831-01 Assay Submitter (PI): David Sibley
Freshly passaged cells are plated in 1536 well black, clear bottom plates at a density of 4000 cells/well in 3 ul of complete media containing 1x tetracycline inducer. After an overnight incubation at 30 C in 5% CO2, cells are loaded with 2 ul of the no wash Calcium Assay Kit (ABD Bioquest) and incubated at room temperature for 30 to 90 minutes. Agonist read: A 10 cycle (1 second/cycle) baseline measurement is taken and then the FDSS online 1536 pintool delivers 23 nl of compound library (as well as dopamine controls) to the plate. The plate is measured for kinetically at 1 cycle/sec for 180 seconds. Following the 180 second read, 1 ul of an EC80 (negative modulation assay) is delivered by an onboard pipette head. Measurements are taken kinetically for an additional 180 seconds.
On the % scale 0 is the no-effect control and ±100 the full control effect.

D(1A) dopamine receptor (Homo sapiens), sequence (P21728 whole entry, looked up): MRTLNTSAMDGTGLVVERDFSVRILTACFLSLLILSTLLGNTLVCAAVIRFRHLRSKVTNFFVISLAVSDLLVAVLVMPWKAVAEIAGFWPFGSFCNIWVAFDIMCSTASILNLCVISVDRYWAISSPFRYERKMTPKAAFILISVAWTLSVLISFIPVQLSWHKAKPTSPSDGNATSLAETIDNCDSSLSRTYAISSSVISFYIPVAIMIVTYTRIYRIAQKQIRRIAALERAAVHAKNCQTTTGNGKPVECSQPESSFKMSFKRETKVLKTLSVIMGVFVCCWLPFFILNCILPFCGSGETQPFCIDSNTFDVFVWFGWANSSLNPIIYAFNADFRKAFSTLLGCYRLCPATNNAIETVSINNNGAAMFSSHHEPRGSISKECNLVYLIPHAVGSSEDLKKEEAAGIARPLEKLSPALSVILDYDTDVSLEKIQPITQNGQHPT

| SMILES | activity change, negative = inhibition |
| --- | --- |
| O=C(Nc1ccc(O)c(-c2nc3ccccc3o2)c1)c1ccc(-c2cccc(Cl)c2)o1 | 8.95% |
| CC(CCCc1ccccc1)NC(=O)c1nn(-c2ccc(Cl)cc2)nc1CO (configuration not stated) | 3.03% |
| Cc1nc(C)c(-c2csc(NCCc3ccccc3)n2)s1 | -71% (active) |
| N#CC1(NC(=O)COC(=O)CCN=C2NS(=O)(=O)c3ccccc32)CCCCC1 | -2.93% |
| CNc1nnc(-c2ccco2)s1 | -6.48% |
| Cc1ccc2nc(C)c3c(c2c1)N(c1ccccc1)CC3 | -47.3% (active) |
| O=C(Nc1ccc(S(=O)(=O)NCC2CCCO2)cc1)c1ccc(F)cc1 (configuration not stated) | -29.6% |
| COc1ccc(-c2ccc(=O)n(CC(=O)Nc3ccc(Br)cc3F)n2)cc1 | 27.5% |
| COc1ccc(-c2cn3nc(N4CCC(C(=O)Nc5cccc(C)c5C)CC4)sc3n2)cc1 | -7.07% |
| COc1ccc(NC(=O)c2ccc3nc(C(C)C)oc3c2)cc1OC | 13.3% |
| Cc1ccc(SCC(=O)Nc2ccc3oc(-c4ccccc4F)nc3c2)cc1 | -5.46% |
| CC(=O)Nc1c2c(nn1-c1ccc(C)cc1C)CS(=O)C2 (configuration not stated) | -34.5% (active) |
| CSc1ccc(NC(=O)Cn2nnnc2-c2ccccc2F)cc1 | -8.36% |
| Cc1ccn(CC(=O)N2N=C(C(F)F)CC2(O)C(F)F)n1 (configuration not stated) | 3.73% |
| c1ccc(-c2ccccc2OCCN2CCCCC2)cc1 | 8.41% |
| Cc1cccc(-c2nc(SCC(=O)Nc3cc(C)on3)c3c(=O)n(C)c(=O)n(C)c3n2)c1 | -1.46% |
| CCOc1ccc(C(=O)c2cn(Cc3ccc(F)cc3)c3ccc(F)cc3c2=O)cc1 | -1.13% |
| Cc1ccc(S(=O)(=O)NCc2nc3ccccc3c(=O)n2N)cc1 | -32.4% (active) |
| Cc1cc(OCC(=O)NCC2(N(C)C)CCCCC2)cc(C)c1Cl | 1.84% |
| O=C(CSc1nnc(Nc2ccccc2F)s1)NC1CCCC1 | -3.18% |
| Fc1ccccc1CNC(=S)Nc1ccc(Cl)cc1 | -38.1% (active) |
| O=C(O)C1CCCN1S(=O)(=O)c1ccc(Br)cc1 (configuration not stated) | -19.4% |
| Cc1cccc(NS(=O)(=O)c2ccc(-c3cnc(C4CC4)o3)cc2)c1 | -44.9% (active) |

| SMILES | activity change, negative = inhibition |
| --- | --- |
| CCCS(=O)(=O)N1CCCC(C(=O)NCc2ccco2)C1 (configuration not stated) | 6.64% |
| CCc1ccccc1NC(=O)Cn1c(=O)n(-c2cccc(C)c2)c(=O)c2c1c1cc(OC)ccc1n2C | -1.63% |
| COc1cc(OC)cc(-c2nc3nc(C)c(CCC(=O)Nc4ccccc4)c(C)n3n2)c1 | 2.44% |
| COCCNC(=O)c1onc(CSc2cccc(C)c2)c1C(=O)O | 2.03% |
| Cn1c(C(=O)N2CCC(C(=O)N3CCN(c4ccccc4)CC3)CC2)cc2sccc21 | -14.6% |
| Cc1cccc(NC(=O)c2ccc(F)c(S(=O)(=O)N(C)C3CCCCC3)c2)c1 | 4.16% |
| COc1ccc(NS(=O)(=O)c2ccc(NC(=S)NC(=O)CC(C)C)cc2)cc1 | -6.91% |
| O=C(COC(=O)[C@H](Cc1ccccc1)NC(=O)c1cccs1)Nc1cc(F)ccc1F | -9.37% |
| Cc1ccc(C(=O)Cn2cccn2)cc1 | -6.01% |
| CC(C)Oc1ccc(NC(=O)c2cc3ccccc3o2)cc1 | -61.7% (active) |
| Cc1nc2sc(C)c(C)n2c(=O)c1S(=O)(=O)NCCc1ccc(Cl)cc1 | -2.78% |
| O=C(NCCCN1CCN(c2cccc(Cl)c2)CC1)c1nnc(Cc2ccc(F)cc2Cl)o1 | -33.5% (active) |
| COc1cc(C(=O)N/C(=C\c2cn(C)c3ccccc23)C(=O)N2CCOCC2)cc(OC)c1OC | -33.6% (active) |
| COC(=O)c1nc(NC(=O)c2ccc(C(C)(C)C)cc2)n[nH]1 | -14.1% |
| COc1ccccc1NC(=O)/C=C/C(N)=O | 19.1% |
| Cc1ccc(NS(=O)(=O)c2ccc(C(C)(C)C)cc2)cn1 | -7.23% |
| COc1ccc(S(=O)(=O)N2CCC(C(=O)OCC(=O)c3ccccc3)CC2)cc1[N+](=O)[O-] | -3.94% |
| CN1CCN(CCC(=O)N/N=C/C=C2\N(C)c3ccccc3C2(C)C)CC1 | -8.35% |
| CCCCOC(=O)c1[nH]c(C)c(C(=O)OC)c1C | -0.924% |
| NC(=O)C1(C(N)=O)OC1c1ccc(Cl)cc1Cl (configuration not stated) | -18.1% |
| O=C(c1ccc(Cl)cc1)n1nc(-c2cccnc2)nc1NCc1ccc(F)cc1 | -16.2% |
| COc1ccc(CS(=O)/C(Cl)=C(/Cl)C(=O)Nc2ccc(OC)nc2)cc1 (configuration not stated) | -16.1% |
| Cc1ccc(NC(=O)CSc2nc3ccccc3c3nc(CCn4cncc4C)nn23)cc1F | -2.83% |

| SMILES | activity change, negative = inhibition |
| --- | --- |
| COc1ccc(-c2cn3c(C)c(C(=O)Nc4cc(C)cc(C)c4)sc3n2)cc1 | 9.7% |
| CCOC(=O)c1c(C)[nH]c(C2=NNC(=NC(C)COC)SC2)c1C (configuration not stated) | -30% (active) |
| CCOC(=O)c1c(NC(=O)c2ccc(S(=O)(=O)N(C)CC3CCCO3)cc2)sc2c1CC(C)(C)NC2(C)C (configuration not stated) | -2.75% |
| Cc1ccc(OCCCCN2CCCCC2)c(Br)c1 | -23.4% |
| O=C(O)C1CCN(S(=O)(=O)N2CCOCC2)CC1 | 0.172% |
| Cc1c(C(=O)NCc2ccccc2Br)oc2ccc3c(c12)C(=O)CC(C)(C)O3 | -29.9% |
| Cc1nc(CNS(=O)(=O)c2ccc(Oc3ccccc3)cc2)cs1 | -42.6% (active) |
| COc1cccc2cc(-c3nc(Cl)c4c5c(sc4n3)CC(C)CC5)c(=O)oc12 (configuration not stated) | 7.27% |
| CC(=O)Nc1ccc(NC(=O)C2CCCN(S(=O)(=O)c3ccc4c(c3)CCCC(=O)N4)C2)cc1 (configuration not stated) | 0.61% |
| CCOc1ccc(C(=O)NC(=S)Nc2ccc(NC(=O)C(C)C)cc2)cc1[N+](=O)[O-] | -38.8% (active) |
| Cc1ccc2nc(SCC(=O)NC3CCCC3)[nH]c2c1 | 1.64% |
| CCN(c1cccc(C)c1)S(=O)(=O)c1ccc(-c2coc(C)n2)cc1 | -16.9% |
| COc1ccc(Cn2c(C(=O)O)c(CNCc3cccc(OC)c3)c3ccc(C)cc32)cc1 | 8.54% |
| CCN(CC)S(=O)(=O)c1ccc(C(=O)N=c2sc3cccc(OC)c3n2C)cc1 | -7.05% |
| C[C@H](NC(=O)C1CC(=O)N(c2ccc3c(c2)OCCO3)C1)C(=O)N1CCC(C(=O)O)CC1 (some centres not stated) | 9.3% |
| COC(=O)c1sccc1NC(=O)c1ccc(Cl)cc1 | 1.11% |
| C=C(C)CNc1cc(S(=O)(=O)N2CCOCC2)ccc1Oc1ccccc1 | -20.5% |
| O=C1Nc2cc(Cl)c(Cl)cc2N(O)N1c1ccccc1Cl | -7.41% |
| COC(=O)c1ccc(COc2cc([N+](=O)[O-])cc3cccnc23)cc1 | -0.242% |
| COc1cccc(NC(=O)N2CCN(C(=O)c3nsc4ccccc34)CC2)c1 | -44.8% (active) |
| NS(=O)(=O)c1ccc2nc(NC(=O)C3=COCCO3)sc2c1 | 1.85% |
| CCOc1ccccc1Nc1ccc(C(=O)O)cc1[N+](=O)[O-] | -11.5% |
| CC(OC(=O)CCCc1c[nH]c2ccccc12)C(=O)Nc1ccc(S(N)(=O)=O)cc1 (configuration not stated) | 8.67% |

| SMILES | activity change, negative = inhibition |
| --- | --- |
| CCC(C(=O)Nc1cc(OC)ccc1OC)n1c(=O)c(C(F)(F)F)nc2ccccc21 (configuration not stated) | -23.6% |
| O=C(CCl)Nc1cccc(CP(=O)(c2ccccc2)c2ccccc2)c1 | 11.8% |
| COc1ccc(Cl)cc1C(=O)OCC(=O)NCc1cccs1 | -19.7% |
| O=C(CCn1c(=O)c2ccccc2n(Cc2ccc(Cl)cc2)c1=O)NCc1ccc2c(c1)OCO2 | -2.86% |
| COc1ccccc1-c1cc(C(F)(F)F)nc(S(=O)(=O)CCCC(=O)Nc2ccc(F)cc2F)n1 | -9.9% |
| COc1ccc(NS(=O)(=O)c2cccc(C(=O)NCCc3ccc(S(N)(=O)=O)cc3)c2)cc1 | -10.4% |
| O=C(Nc1ccccc1Br)c1cc(CN2CCCC2)on1 | -3.7% |
| CC(C)C[C@H](NC(=O)C1CC(=O)N(c2ccc3c(c2)OCCO3)C1)C(=O)NC1CCCC1 (some centres not stated) | -44.1% (active) |
| Cc1ccc(C)c(S(=O)(=O)Nc2cc(C)on2)c1 | -1.84% |
| Cc1ccsc1C1C(C#N)=C(N)OC2=C1C(=O)CC(C)(C)C2 (configuration not stated) | -36.3% (active) |
| Cc1ccc(NC(=O)c2ccc(S(=O)(=O)NCC3CCCO3)cc2)cc1C (configuration not stated) | -12% |
| CN(C)CCCn1c(-c2ccc(Cl)cc2)csc1=Nc1ccccc1 | -34.7% (active) |
| COc1cc(CCC(=O)Nc2ccncc2Cl)cc(OC)c1OC | 1.11% |
| COC(=O)c1ccc(NC(=S)Nc2cccc(C)n2)cc1 | -4.64% |
| CCOC(=O)c1cc2c(=O)n3ccccc3nc2n(CC2CCCO2)c1=NC(=O)c1ccccc1Br (configuration not stated) | 4.67% |
| CC(C)(C)OC(=O)N1CCC(c2c(C(=O)Nc3ccc4c(c3)OCO4)cnn2-c2ccccc2)CC1 | 1.48% |
| CC(C)NC(=O)C1CCC(Cn2c(=O)c3sccc3n(Cc3ccc(F)cc3)c2=O)CC1 (configuration not stated) | 0.886% |
| CCOc1cccc(OCCCOc2cccc3cccnc23)c1 | 7.73% |
| Cc1ccc(OCC(=O)OCc2cc(=O)n3nc(C4CC4)sc3n2)cc1C | 5.56% |
| Cc1nnc(NC(=O)CSc2nc3c([nH]c4ccccc43)c(=O)n2-c2cccc(Cl)c2)s1 | -3.1% |
| O=S1(=O)CCC(NC(=S)SCc2ccccc2Br)C1 (configuration not stated) | -63% (active) |
| NC1=NC(c2cc(F)cc(F)c2)n2c(nc3ccccc32)N1 (configuration not stated) | 0.602% |
| CCc1ccc2nc(N(CCCN(C)C)C(=O)c3ccc4c(c3)OCCO4)sc2c1 | -34.9% (active) |
